Screening data as filed in PubChem.
Only some compounds are listed: those with a hit (about 4.8% of all), similar ones and a draw of the others.
DAX1 inh-1 – DAX1 (NR0B1) inhibitors, primary screen, cell-based, HEK293, Gal4-DAX1, luciferase luminescence; AID 504766, 2011; 340,000 tested, 0.99% active; HEK293 Gal4-DAX1 luciferase reporter; inhibition, % at 6.75 µM;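 active = inhibition above the mean over all tested compounds plus 3 SD, cut at about 4.2% in these data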;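 also: 0% = DAX1-transfected cells with DMSO and 100% = empty-vector control cells with DMSO; inhibition shows as a rise in luminescence from relieved DAX1 repression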
Target sequence (P51843 207-470 limits assumed): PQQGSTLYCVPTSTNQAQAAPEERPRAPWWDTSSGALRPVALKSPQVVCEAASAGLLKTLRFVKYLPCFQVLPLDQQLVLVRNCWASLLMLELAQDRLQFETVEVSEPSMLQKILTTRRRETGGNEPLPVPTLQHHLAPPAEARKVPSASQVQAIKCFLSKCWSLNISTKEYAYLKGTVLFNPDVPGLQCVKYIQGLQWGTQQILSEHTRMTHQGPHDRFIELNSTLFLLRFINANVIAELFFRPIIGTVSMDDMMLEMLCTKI
ssDAF12 agonist – S. stercoralis DAF-12 nuclear receptor activators, primary screen, cell-based, luminescence, HEK293, GRIP1 co-expression, lit1-tk-luc. Nuclear hormone receptor DAF-12 (Strongyloides stercoralis). HEK293 ssDAF-12/GRIP1 lit1-tk-luc reporter; % of 3 µM dafachronic acid response. activation, % at 6.8 µM. 370,000 tested, 1% active. AID 652126, 2013;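 active = activation above the mean over all tested compounds plus 3 SD, cut at about 0.9% in these data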;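 also: 0% = DMSO-only wells and 100% = 3 µM delta7-dafachronic acid wells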
SMARCA2 act – SMARCA2 (BRM) function activators, primary screen, cell-based, luminescence, high throughput | 370,000 tested, 1% active | MG213 cells, MMTV-luciferase reporter, dexamethasone, overnight | activation, % at 9.1 µM | AID 652017, 2013; in the data active = activation above about 7.8%;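 also: 0% = vehicle wells and 100% = reference activator wells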
DAX1 inh-2 – DAX1 (NR0B1) inhibitors on StAR promoter, primary screen, cell-based, luminescence, SF-1 (NR5A1), full-length DAX-1 | HEK293T StAR-luciferase reporter, SF-1/DAX-1 repression relief | inhibition, % at 6.8 µM | 370,000 tested, 1.1% active;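 active = inhibition above the mean over all tested compounds plus 3 SD, cut at about 3.6% in these data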;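 also: 0% = DAX-1 cells with DMSO and 100% = cells lacking DAX-1 with DMSO; higher inhibition means more luminescence from relief of DAX-1 repression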
hgDAF-12 ag – H. glycines DAF-12 receptor agonists, primary screen, cell-based, luminescence, HEK293, GAL4 fusion, UAS-luciferase; Nuclear hormone receptor DAF-12 (Heterodera glycines), GAL4 fusion; HEK293 GAL4-hgDAF12 UAS-luciferase reporter, agonist luminescence; normalized to butyrate control; activation, % at 6.8 µM; 370,000 tested, 1.8% active; AID 687014, 2013;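 active = activation above a cutoff set at the mean of all screened compounds plus 3 SD, cut at about 10% in these data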;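 also: 0% = DMSO wells and 100% = sodium butyrate wells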
hcDAF-12 act – H. contortus DAF-12 nuclear receptor activators, primary screen, cell-based, luminescence, HEK293, lit1-tk-luc reporter; HEK293 hcDAF-12 lit1-tk-luc reporter; 0% DMSO, 100% Δ7-dafachronic acid; activation, % at 6.8 µM; 370,000 tested, 1.4% active; AID 652067, 2013;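 active = activation above the mean of all tested compounds plus 3 SD, cut at about 5.5% in these data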;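 also: 100% = response to 3 µM Δ7-dafachronic acid high control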
An asterisk follows results filed as active; / = not tested or not shown.

SMILES	DAX1 inh-1	ssDAF12 agonist	SMARCA2 act	DAX1 inh-2	hgDAF-12 ag	hcDAF-12 act
Cc1ccc(Cl)c(OCC(=O)Nc2cccnc2)c1	1.4	0.5	5.5	3.1	7.9	2.1
O=C(Nc1c[nH]c(=O)[nH]c1=O)c1ccccc1Br	6.4*	-0.5	-4.0	0.0	-0.7	0.4
CC(=O)N1CCN(c2nnc(-c3ccc(C)cc3)c3ccccc23)CC1	0.2	1.1*	-2.4	-0.6	-2.3	0.5
C(=C\c1ccccc1)/CSc1ccccn1	4.4*	-1.2	4.2	1.5	7.0	2.9
O=C(Nc1ccc2c(c1)OCO2)Nc1ccccn1	1.1	-0.1	6.2	2.0	12.2*	2.4
CC1(C)CC(c2nc(-c3ccc([N+](=O)[O-])cc3)cs2)CCO1 (stereo not drawn)	-1.4	-1.8	-5.9	-1.2	2.8	-1.3
O=C(Nc1ccc2c(c1)OCO2)Nc1cnccn1	1.8	-1.4	-0.6	0.2	5.7	0.1
Cc1ccc2nc(-c3cccc(N)c3)[nH]c2c1	-1.5	-0.3	0.6	3.6	9.7	4.8
COc1cccc(OC)c1C(=O)Nc1ccc2c(c1)Cc1ccccc1-2	2.9	0.3	-3.5	0.7	2.3	6.4*
CCOC(=O)c1ccc(NC(=O)CCn2nnc3ccccc32)cc1	0.1	-1.5	-2.0	-0.2	4.4	0.9
COc1ccc(-n2c(COc3ccc(C)cc3)nnc2SCC(=O)Nc2ccc(S(=O)(=O)Nc3cc(C)nc(C)n3)cc2)cc1	/	-1.8	-2.9	0.5	0.4	1.6
CN(C)S(=O)(=O)c1ccc2c(c1)c(=O)c(C(=O)N1CCOCC1)cn2C	5.9*	-1.8	0.4	0.8	2.7	1.9
O=C(O)c1cccc2c(-c3ccccc3)c(-c3ccccc3)[nH]c12	-0.9	-0.8	-0.8	-0.2	-2.6	0.1
Cc1nc(-c2ccccc2OC(F)(F)F)[nH]c(=O)c1Cl	2.6	-2.2	-6.0	-0.2	0.2	-1.5
CCOC(=O)NC[C@@]1(C(=O)OC)CC(=O)N(Cc2ccc(Cl)cc2)[C@@H]1c1ccc(OC)cc1	/	-0.3	-3.0	-0.6	-2.3	3.9
CCOC(=O)c1ccc2[nH]c(C)c(C)c2c1	-0.2	-1.4	7.9*	1.6	7.1	0.9
COc1ccccc1/C=C/C(=O)NC(=S)Nc1ccccn1	1.6	1.4*	0.9	0.8	5.3	2.8
CCOC(=O)CSc1nc2cccnc2n1C	-0.5	-0.6	-2.5	-0.4	-0.6	-1.0
COc1ccc(CCNC(=O)Cn2ncc3c2-c2cc(C)ccc2OC3)cc1	/	-1.6	-3.7	-1.5	-2.9	-1.6
C[N+](C)(C)CCNC(=O)c1ccccc1	/	-0.9	-4.6	4.1*	-0.7	-1.0
O=S1(=O)c2c(NCc3ccco3)cccc2Oc2ccccc2CN1Cc1cn(Cc2cccc(F)c2)nn1	/	-1.6	-1.4	-0.6	-4.6	-1.9
COc1ccc2nc(NC(=O)CN3CCOCC3)sc2c1	0.7	-0.8	-0.4	0.1	11.4*	0.6
O=C1CCCN1CCCNc1ncnc2c1cnn2-c1ccc(Cl)cc1	-0.5	0.1	4.0	-0.4	1.1	-1.1
COc1cc(NC(=O)c2cccc(C)c2)ccc1NC(=O)c1cc2ccccc2o1	-0.8	-1.0	-1.9	-0.8	-0.5	0.7
Cc1ccc2[nH]c(SCC(=O)N3CCOCC3)nc2c1C	2.9	0.3	3.9	0.5	9.3	5.7*
SMILES	DAX1 inh-1	ssDAF12 agonist	SMARCA2 act	DAX1 inh-2	hgDAF-12 ag	hcDAF-12 act
O=C(CCc1ccccc1)NNC(=O)c1ccccc1Br	5.0*	-1.1	-1.8	-0.7	-4.2	-1.9
c1ccc(COc2ccc(OCCn3cncn3)cc2)cc1	1.2	-0.2	4.8	2.7	12.9*	3.9
O=C(NCc1ccccc1)C(c1ccncc1)N(C(=O)c1csnn1)c1ccccc1F (stereo not drawn)	1.1	-0.8	2.8	0.2	-1.6	-0.9
Cc1cccc(Cn2cc(CN3CC(N(C)CCCOC(=O)c4cc(C)cc(C)c4)CS3(=O)=O)nn2)c1 (stereo not drawn)	/	-1.8	-0.9	-2.0	-0.9	-5.2
COc1ccc(N2C(=O)C3CCCN3C2c2ccc(C)cc2)cc1 (stereo not drawn)	3.2	-0.8	0.8	0.6	2.8	-0.4
C/C(CC(=O)NCc1ccccc1Cl)=N/NC(=O)c1ccccn1	0.2	-0.4	5.0	2.5	10.7*	5.1
COc1ccc(-c2coc3cc(OC)cc(OC)c3c2=O)cc1	-0.5	-0.8	4.0	2.8	4.3	0.9
CCCCOc1ccc(OCCNC(=O)C2CCCN2C(=O)Nc2ccccc2)cc1 (stereo not drawn)	0.1	-1.1	1.2	-0.1	0.1	-2.5
Cc1ccc(-c2noc(-c3ccccc3C(=O)N3CCN(C)CC3)n2)cc1	0.2	-0.2	3.3	1.0	4.4	6.6*
CCc1nnc(NS(=O)(=O)c2ccc(N=CC3=C(O)CC(C)(C)CC3=O)cc2)s1	-0.6	-1.7	0.8	-0.3	-1.1	0.6
Cn1c(=O)c2cc(NC(=O)NCc3ccccc3)ccc2n1C/C=C/c1ccccc1	/	-0.8	0.9	1.3	10.6*	1.1
Cc1ccc(F)cc1NC(=O)CSCc1nc2sc(C)c(C)c2c(=O)[nH]1	1.5	-0.6	-0.2	-2.6	-0.6	1.1
CC(C)C1Cc2[nH]c(=S)[nH]c(=O)c2C(c2ccc(F)cc2)O1 (stereo not drawn)	/	-0.8	-1.6	0.1	-1.8	-0.4
CCOC(=O)c1c(NC(=O)CSc2nc3cc(Cl)ccc3s2)sc(C(C)=O)c1C	/	-0.9	1.7	-0.2	1.1	5.8*
CC(C)(CO)NC(=O)C(Cc1ccccc1)N1C(=O)c2ccccc2C1=O (stereo not drawn)	1.3	-0.6	-1.7	0.2	1.0	0.8
Cn1nc(C(F)(F)F)cc1-c1ccc(S(N)(=O)=O)s1	5.1*	-0.8	2.9	0.4	1.5	-1.1
COc1cc(NC(=O)c2cccc3c(-c4cnn(C)c4)coc23)cc(OC)c1OC	/	-2.1	-2.6	-4.2	-9.8	-4.2
COCCNC(=O)c1c(N)[nH]c(C(=O)c2ccc(Br)cc2)c1-c1ccc(Br)cc1	/	-0.6	-1.9	1.1	-2.5	-0.1
Cc1ccc(Cc2c(-c3ccc(Cl)cc3)nc3cc(C)c(Br)c(C)n23)cc1	/	1.2*	2.7	4.1*	3.2	2.6
O=C(Nc1ccc2c(c1)S(=O)(=O)N=C1CCCCCN12)c1ccccc1Cl	-0.9	-0.9	-4.1	-0.4	-0.3	-1.9
CC1(C)CC(=O)c2sc(NC(=O)C(C)(C)C)nc2C1	0.5	1.5*	3.2	0.8	6.5	1.6
